Assay results reported in the supplement of paper PMC3545927.
The other results are listed elsewhere or left out. No count for the full screen is at hand.

B1: HC1602 (peptide)
chain: CAIQRLHGLSAGNASASA
B2: HC2148 (peptide)
chain: CAWVVTSTWVAGNASASA
B3: FS-1947 (peptide)
chain: CARFGRQDEGAGNASASA
B4: FS-2979 (peptide)
chain: CARKRRVLTPAGNASASA
B5: FS-3109 (peptide)
chain: CARTNRDMHGAGNASASA
B6: HC1526 (peptide)
chain: CACTMLVCGDAGNASASA
B7: HC474 (peptide)
chain: CAFKIRMYVGAGNASASA
B8: FS-1656 (peptide)
chain: CASKGRRRKDAGNASASA
B9: FS-1560 (peptide)
chain: CARKRRVRKDAGNASASA
B10: FS-2240 (peptide)
chain: CARTIRSFEGAGNASASA
B11: FS-2976 (peptide)
chain: CARKRRSLGDAGNASASA
B12: TV3 (peptide)
chain: CALYFQSGTVAGNASASA
B13: HC648 (peptide)
chain: CAVFSQMETKAGNASASA
B14: HC882 (peptide)
chain: CAGYTGDFDSAGNASASA
B15: HC1532 (peptide)
chain: CAICESAGVQAGNASASA
B16: FS-2822 (peptide)
chain: CARTGRPVEPAGNASASA
B17: FS-2686 (peptide)
chain: CARKGRCVEPAGNASASA
B18: FS-2039 (peptide)
chain: CARKRRSTNEAGNASASA
B19: FS-1967 (peptide)
chain: CARRKRKNKDAGNASASA
B20: FS-2780 (peptide)
chain: CARRKRLRQDAGNASASA
B21: FS-2696 (peptide)
chain: CARKRKGSDDAGNASASA
B22: FS-87 (peptide)
chain: CARRNRLRKDAGNASASA

Target: furin, P09958
Assay: furin cleavage Z-score vs untreated control; higher = more cleavage, active = 3.5 or more, inactive = 1 or less, 8 variable residues between constant flanks
Outline: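 Furin cleavage was scored on 8-mer peptides joined to a cDNA oligonucleotide and bound to magnetic beads at the N-terminus. Digestion with purified furin (1:10 enzyme:substrate, 0.01 ml, 50 mM HEPES pH 7.5, CaCl2, NaCl) lasted 7.5, 15 or 30 min. Freed DNA was tagged with adapters by PCR, sequenced and counted; the cleavage Z-score is the lowess-adjusted log count versus furin-free reactions, scaled by median absolute deviation.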

Sequence of furin, P09958 (P09958 whole entry): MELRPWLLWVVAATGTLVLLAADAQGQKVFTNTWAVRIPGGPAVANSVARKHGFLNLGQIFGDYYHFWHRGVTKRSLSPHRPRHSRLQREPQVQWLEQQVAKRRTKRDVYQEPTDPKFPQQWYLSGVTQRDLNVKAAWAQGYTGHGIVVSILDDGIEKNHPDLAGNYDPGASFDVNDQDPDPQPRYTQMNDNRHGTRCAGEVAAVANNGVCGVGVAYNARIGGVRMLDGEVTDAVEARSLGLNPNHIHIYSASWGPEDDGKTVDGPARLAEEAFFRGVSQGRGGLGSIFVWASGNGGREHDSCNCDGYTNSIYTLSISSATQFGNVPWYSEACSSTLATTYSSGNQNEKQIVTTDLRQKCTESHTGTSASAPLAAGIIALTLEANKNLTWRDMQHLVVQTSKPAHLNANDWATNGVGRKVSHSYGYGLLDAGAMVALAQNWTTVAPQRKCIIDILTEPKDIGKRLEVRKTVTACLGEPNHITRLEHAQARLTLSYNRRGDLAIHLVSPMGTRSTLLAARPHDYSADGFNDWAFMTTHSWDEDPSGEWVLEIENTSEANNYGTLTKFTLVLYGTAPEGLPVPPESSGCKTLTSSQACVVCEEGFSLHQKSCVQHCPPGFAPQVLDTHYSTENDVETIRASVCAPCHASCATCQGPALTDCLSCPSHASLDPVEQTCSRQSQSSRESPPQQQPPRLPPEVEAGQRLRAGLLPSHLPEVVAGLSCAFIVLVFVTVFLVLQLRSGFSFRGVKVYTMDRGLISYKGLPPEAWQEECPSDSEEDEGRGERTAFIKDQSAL

Row | Sequence | furin cleavage Z-score (7.5 min) | furin cleavage Z-score (15 min) | furin cleavage Z-score (30 min)
1 | B1 | -1.82 (inactive) | 1.34 | -0.804 (inactive)
2 | B2 | -0.151 (inactive) | 0.93 (inactive) | -1.01 (inactive)
3 | B3 | -2.89 (inactive) | -0.0904 (inactive) | -0.336 (inactive)
4 | B4 | -0.402 (inactive) | -0.0349 (inactive) | -1.55 (inactive)
5 | B5 | -0.446 (inactive) | 1.17 | -0.99 (inactive)
6 | B6 | -1.57 (inactive) | -1.58 (inactive) | 0.193 (inactive)
7 | B7 | -0.697 (inactive) | 0.386 (inactive) | -0.234 (inactive)
8 | B8 | 5.25 (active) | 6.69 (active) | 5.72 (active)
9 | B9 | 8.86 (active) | 7.9 (active) | 6.61 (active)
10 | B10 | 3.24 | 4.83 (active) | 5.83 (active)
11 | B11 | 11.1 (active) | 13.3 (active) | 9.59 (active)
12 | B12 | -1.09 (inactive) | -1.65 (inactive) | -0.81 (inactive)
13 | B13 | -1.33 (inactive) | -0.992 (inactive) | -0.89 (inactive)
14 | B14 | 0.222 (inactive) | -2.26 (inactive) | -1.5 (inactive)
15 | B15 | 0.831 (inactive) | -0.227 (inactive) | -1.02 (inactive)
16 | B16 | -0.133 (inactive) | -0.269 (inactive) | -0.327 (inactive)
17 | B17 | 3.13 | 3.86 (active) | 4.66 (active)
18 | B18 | 13.4 (active) | 14 (active) | 10.3 (active)
19 | B19 | -0.815 (inactive) | 0.207 (inactive) | 1.06
20 | B20 | 0.471 (inactive) | 0.0552 (inactive) | 1.44
21 | B21 | 1.74 | 0.267 (inactive) | -0.22 (inactive)
22 | B22 | 7.91 (active) | 8.84 (active) | 6.68 (active)
